Reference: PubChem BioAssay (NCATS)
Inconclusive results are not listed. Calls of active or inactive are those of the source. Calls follow the shape of the dose curve; as a rule, active = well fitted curve in the direction sought with a large enough effect; inconclusive = small, poorly fitted or top-dose-only effect, or another doubt; inactive = no such curve, though single readings can be large; an effect the other way counts as inactive or inconclusive.

Assays:
[1] = test system: Zika virus NS2B-NS3 protease (linked construct); test: Primary screen NINDS Rhodamine qHTS for Zika virus inhibitors (AID 1347160); also: nearly all actives have a fitted effect of over 55% in size
Method in brief: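 Kinetic fluorescence (Ex 480 nm, Em 540 nm) over 15 min with 1.5 microM Rhodamine110 peptide and 25 nM linked protease.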

[2] = target: Calcium and integrin-binding protein 1 (Homo sapiens) (UniProt Q99828); test: Primary qHTS for Identification of Calcium Integrin Binding Protein 1 (CIB1) Competitor (AID 1508620);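 also: GST tagged CIB1 binding a fluorescein labelled alphaIIb integrin peptide tracer; top concentration of the series differs between compounds; % is scaled to controls: 0 for no effect and ±100 for the full control effect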
Calcium and integrin-binding protein 1 (Homo sapiens), sequence (Q99828 whole entry, looked up): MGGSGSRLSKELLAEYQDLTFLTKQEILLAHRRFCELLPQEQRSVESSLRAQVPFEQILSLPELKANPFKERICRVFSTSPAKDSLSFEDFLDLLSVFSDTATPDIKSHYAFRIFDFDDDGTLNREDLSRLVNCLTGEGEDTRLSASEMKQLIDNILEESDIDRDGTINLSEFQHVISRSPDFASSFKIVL
Method in brief: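 Fluorescence polarization competition: CIB1-GST (1 uM final) preincubated with compound 15 min at room temperature, then FITC-labeled alphaIIb peptide (100 nM final) added for another 15 min. Polarization read at Ex 480/Em 540.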

[3] = target: Glutathione peroxidase 1 (Homo sapiens) (UniProt P07203); test: Primary qHTS Assay for Inhibitors of Recombinant Selenoprotein Glutathione Peroxidase 1 (GPX1) (AID 1845191); also: nearly all actives have a fitted effect of over 65% in size; as to activity, negative = inhibition: % is scaled to controls: 0 for no effect and ±100 for the full control effect
Glutathione peroxidase 1 (Homo sapiens), sequence (P07203 whole entry, looked up): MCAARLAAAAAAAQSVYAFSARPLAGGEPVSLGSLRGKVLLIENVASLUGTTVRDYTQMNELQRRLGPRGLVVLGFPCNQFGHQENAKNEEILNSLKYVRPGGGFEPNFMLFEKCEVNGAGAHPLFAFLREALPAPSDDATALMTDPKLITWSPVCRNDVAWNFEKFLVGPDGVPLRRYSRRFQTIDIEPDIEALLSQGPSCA
Method in brief: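 Recombinant GPX1 (10 nM final) was preincubated with compound for 30 min at room temperature, then reacted with 1 mM GSH, 0.5 mM CHP, 0.5 mM NADPH and 100 nM glutathione reductase; NADPH fluorescence (340/450 nm) was read at 0 and 15 min.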

[4] = target: Phospholipid hydroperoxide glutathione peroxidase GPX4 (Homo sapiens) (UniProt P36969); test: Primary qHTS Assay for Inhibitors of Recombinant Selenoprotein Glutathione Peroxidase 4 (GPX4) (AID 1845192); also: % is scaled to controls: 0 for no effect and ±100 for the full control effect; nearly all actives have a fitted effect of over 65% in size
Phospholipid hydroperoxide glutathione peroxidase GPX4 (Homo sapiens), sequence (P36969 whole entry, looked up): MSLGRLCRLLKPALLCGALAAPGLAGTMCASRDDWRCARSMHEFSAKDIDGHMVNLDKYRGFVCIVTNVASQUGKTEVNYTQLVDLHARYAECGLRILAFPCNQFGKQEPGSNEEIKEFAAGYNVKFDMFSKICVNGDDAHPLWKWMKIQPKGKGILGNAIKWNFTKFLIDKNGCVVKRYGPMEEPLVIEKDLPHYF
Method in brief: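 GR-coupled readout: 100 nM GR, 1 mM GSH, 0.5 mM NADPH; NADPH fluorescence (ex 340/em 450 nm) read at t=0 and after 15 min RT. GPX4 200 nM, preincubated 30 min with compound; substrate 0.5 mM CHP.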

[5] = target: Luciferin 4-monooxygenase (Photinus pyralis) (UniProt P08659); test: Primary firefly luciferase (FLuc) qHTS assay for identification of artifact compounds. (AID 1845220); conditions: outcome: dose series up to 54.1 µM unless noted; also: nearly all actives have a fitted effect of over 60% in size
Method in brief: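 In this counter-screen for luciferase artifacts, test compounds met substrate (10 uM each luciferin and ATP) before 10 nM enzyme started the reaction. Light output was measured 5 min later.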

[6] = test system: Nanoluciferase (engineered Oplophorus gracilirostris luciferase); test: Primary Nanoluciferase (NLuc) qHTS assay for identification of artifact compounds. (AID 1845222);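 also: NLuc secreted into diluted conditioned medium of S16 cells; 0% = DMSO and -100% = no enzyme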
Method in brief: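 Using secreted nanoluciferase in S16 culture medium (0.22 um filtered, 1:55 dilution), compounds were preincubated 15 min at RT. Signal was generated with Nano-Glo reagent (1:100) over 5 min.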

CRL-7250 = normal cell line; test: Cytotoxic Profiling of Annotated Libraries Using Quantitative High-Throughput Screening (AID 1296008); conditions: Five cell lines viability, CellTiter-Glo ATP luminescence, 48-72 h; max response: hits give low values; also: nearly all actives have a fitted effect of over 60% in size; as to max response: % is scaled to controls: 0 for no effect and ±100 for the full control effect
Method in brief: (§1)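 Compounds were pin-transferred onto cells and incubated 48 or 72 hr at 37 degree Celsius, 95% humidity. CellTiter-Glo was added, plates sat 10 min at room temperature, then ATP-coupled luminescence was imaged as the viability read-out.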

C33A = test: Primary qHTS to identify gynecologic anti-cancer compounds using libraries of approved drugs and bioactive compounds (AID 1345084); conditions: Gynecologic cancer cell panel viability, ATPlite luminescence, 48 h; series mostly up to 57.5 µM; also: % is scaled to controls: 0 for no effect and ±100 for the full control effect; nearly all actives have a fitted effect of over 55% in size
Method in brief: (§2)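 Cells, 1,000 per well, plated 16 h, then exposed 48 h at 37 C to compounds. Viability by ATPlite luminescence after 15 min at room temperature.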

CAOV3 = test: as above; conditions: Gynecologic cancer cell panel viability, ATPlite luminescence, 48 h; series mostly up to 57.5 µM
Method in brief: as §2

CASKI = test: as above; conditions: Gynecologic cancer cell panel viability, ATPlite luminescence, 48 h; series mostly up to 57.5 µM
Method in brief: as §2

Es-2 = test: as above; conditions: Gynecologic cancer cell panel viability, ATPlite luminescence, 48 h; series mostly up to 57.5 µM
Method in brief: as §2

HeLa = test: as above; conditions: Gynecologic cancer cell panel viability, ATPlite luminescence, 48 h; series mostly up to 57.5 µM
Method in brief: as §2

Hek293T = test: as above; conditions: Gynecologic cancer cell panel viability, ATPlite luminescence, 48 h, control line for the selectivity index; series mostly up to 57.5 µM
Method in brief: as §2

JEG-3 = test: as above; conditions: Gynecologic cancer cell panel viability, ATPlite luminescence, 48 h; series mostly up to 57.5 µM
Method in brief: as §2

OV90 = test: as above; conditions: Gynecologic cancer cell panel viability, ATPlite luminescence, 48 h; series mostly up to 57.5 µM
Method in brief: as §2

PA-1 = test: as above; conditions: Gynecologic cancer cell panel viability, ATPlite luminescence, 48 h; series mostly up to 57.5 µM
Method in brief: as §2

Tov-21-G = test: as above; conditions: Gynecologic cancer cell panel viability, ATPlite luminescence, 48 h; series mostly up to 57.5 µM
Method in brief: as §2

Tov112D = test: as above; conditions: Gynecologic cancer cell panel viability, ATPlite luminescence, 48 h; series mostly up to 57.5 µM
Method in brief: as §2

[7] = P-glycoprotein substrates identified in KB-8-5-11 adenocarcinoma cell line, qHTS therapeutic library screen (AID 1346987); also: nearly all actives have a fitted effect of over 65% in size
Method in brief: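 KB-8-5-11: colchicine-selected sub-line of KB-3-1 over-expressing P-gp; assay medium lacked colchicine. 72 h drug exposure at 37 degree C, CellTiter-Glo.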

NIH3T3 = test: Cytotoxic Profiling of Annotated Libraries Using Quantitative High-Throughput Screening (AID 1296008); conditions: Five cell lines viability, CellTiter-Glo ATP luminescence, 48-72 h; max response: hits give low values; also: nearly all actives have a fitted effect of over 60% in size; as to max response: % is scaled to controls: 0 for no effect and ±100 for the full control effect
Method in brief: as §1

C[C@]12CC[C@@H](O)C[C@@H]1CC[C@@H]1[C@@H]2CC[C@]2(C)C(=O)[C@@H](Br)C[C@@H]12
inactive: Potency [1] | Potency [2] | Potency [3] | Potency [4] | outcome [5] | Potency [6] | max response (CRL-7250) -20.8% | Potency (C33A) | Potency (CAOV3) | Potency (CASKI) | Potency (Es-2) | Potency (HeLa) | Potency (Hek293T) | Potency (JEG-3) | Potency (OV90) | Potency (PA-1) | Potency (Tov-21-G) | Potency (Tov112D)

CN(Cc1cccc(-c2ccncc2)c1)C(=O)Oc1ccc(-c2ccc(C(N)=O)cc2)cc1
inactive: Potency [7] | Potency [1] | Potency [2] | Potency [3] | Potency [4] | outcome [5] | Potency [6] | outcome (CRL-7250) | max response (NIH3T3) 2.66% | Potency (C33A) | Potency (CAOV3) | Potency (CASKI) | Potency (Es-2) | Potency (HeLa) | Potency (Hek293T) | Potency (JEG-3) | Potency (OV90) | Potency (PA-1) | Potency (Tov-21-G) | Potency (Tov112D)

CCC(C)C1NC(=O)C(C(C)=O)=C1O (stereo not given)
inactive: Potency [1] | Potency [2] | Potency [3] | Potency [4] | Potency [6] | max response (CRL-7250) -9.18% | Potency (C33A) | Potency (CAOV3) | Potency (CASKI) | Potency (Es-2) | Potency (HeLa) | Potency (Hek293T) | Potency (JEG-3) | Potency (OV90) | Potency (PA-1) | Potency (Tov-21-G) | Potency (Tov112D)

C[C@H]1CC[C@@H]2[C@@H](C)[C@H]3[C@H](C[C@H]4[C@@H]5CC=C6CC(O[C@@H]7O[C@H](CO)[C@@H](O)[C@H](O[C@@H]8O[C@H](CO)[C@@H](O)[C@H](O)[C@H]8O)[C@@H]7O[C@@H]7O[C@@H](C)[C@H](O)[C@@H](O)[C@H]7O)CC[C@]6(C)[C@H]5CC[C@]34C)N2C1 (stereo not given in full)
inactive: outcome [7] inactive [at 9.29 µM] | Potency [1] | Potency [2] | Potency [3] | Potency [4] | outcome [5] inactive [at 11.6 µM] | activity, negative = inhibition [6] -0.992% [at 11.6 µM] | max response (CRL-7250) -16.5% | outcome (NIH3T3) | activity change, negative = cytotoxicity (C33A) -12.6% [at 11.6 µM] | activity change, negative = cytotoxicity (CAOV3) 17.5% [at 11.6 µM] | activity change, negative = cytotoxicity (CASKI) 0.984% [at 11.6 µM] | activity change, negative = cytotoxicity (Es-2) -2.66% [at 11.6 µM] | activity change, negative = cytotoxicity (HeLa) 8.23% [at 11.6 µM] | activity change, negative = cytotoxicity (Hek293T) 11.3% [at 11.6 µM] | activity change, negative = cytotoxicity (JEG-3) -0.31% [at 11.6 µM] | activity change, negative = cytotoxicity (OV90) -5.29% [at 11.6 µM] | activity change, negative = cytotoxicity (PA-1) 7.63% [at 11.6 µM] | activity change, negative = cytotoxicity (Tov-21-G) -1.56% [at 11.6 µM] | activity change, negative = cytotoxicity (Tov112D) 5.33% [at 11.6 µM]

CC(O)(c1ccccc1)C(Cc1ccc(Cl)cc1)n1cncn1 (stereo not given)
inactive: Potency [7] | Potency [1] | Potency [2] | Potency [3] | Potency [4] | outcome [5] | Potency [6] | max response (CRL-7250) 0.336% | max response (NIH3T3) 1.55% | Potency (C33A) | Potency (CAOV3) | Potency (CASKI) | Potency (Es-2) | Potency (HeLa) | Potency (Hek293T) | Potency (JEG-3) | Potency (OV90) | Potency (PA-1) | Potency (Tov-21-G) | Potency (Tov112D)
